Consider 97 compounds from PubChem BioAssay AID651815 (National Center for Advancing Translational Sciences (NCATS), 2012).

The campaign covered roughly 2,100 compounds. About 1,100 (52%) were called active. Another 29% or so got no clear call; they are omitted. Calls follow the shape of the dose curve; as a rule, active = well fitted inhibition curve with a large enough effect; inconclusive = small, poorly fitted or top-dose-only effect; inactive = no such curve, though single readings can be large or run the other way. So high a share suggests a set chosen from earlier hits. The list shows a part of the results.
Potency is read from the fitted curve at half-maximal effect.

The assay deals with DNA dC->dU-editing enzyme APOBEC-3F (Homo sapiens) (UniProt Q8IUX4). As to the kind of experiment: qHTS for inhibitors of Vif-A3F interactions: Cherry picks counterscreen. Also: nearly all actives have a fitted effect of over 65% in size. Conditions: HeLa A3F-eYFP/Vif cells, eYFP fluorescence, 24 h; series mostly up to 46.1 µM. In a few lines: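 HeLa cells stably expressing A3F-eYFP and Vif, cultured overnight, then treated 24 h at 37 degrees C with compounds at several concentrations; yellow fluorescence (488 nm Ex/500-530 nm Em) imaged on Acumen; MG132 positive control.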
Chain of DNA dC->dU-editing enzyme APOBEC-3F (Homo sapiens) (Q8IUX4 whole entry, looked up): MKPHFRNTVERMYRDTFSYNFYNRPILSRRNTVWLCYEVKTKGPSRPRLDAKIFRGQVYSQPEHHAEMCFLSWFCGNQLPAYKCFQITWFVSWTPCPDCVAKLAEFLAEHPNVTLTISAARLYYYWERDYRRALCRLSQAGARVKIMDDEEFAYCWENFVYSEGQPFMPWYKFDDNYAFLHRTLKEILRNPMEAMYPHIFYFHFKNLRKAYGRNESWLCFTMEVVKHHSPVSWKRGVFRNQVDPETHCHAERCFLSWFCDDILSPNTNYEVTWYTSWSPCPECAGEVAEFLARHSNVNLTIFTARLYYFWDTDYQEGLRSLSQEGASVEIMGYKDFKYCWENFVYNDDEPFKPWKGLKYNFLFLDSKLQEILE
With `COc1ccc(-c2ccc3c(c2)S(=O)(=O)c2cccc(C(=O)NCCOc4ccccc4)c2C3=O)cc1OC`, the Potency was 14 µM (active).

As for `O=C(O)c1ccccc1/C=N/Nc1ccc(S(=O)(=O)N2CCOCC2)cc1[N+](=O)[O-]`, the Potency entry was “inactive”.

Take `O=C(Nc1ncc(Cc2ccc(SC(F)F)cc2)s1)c1ccccc1`: the Potency is 2.23 µM (active).

For the compound `CNc1ccc(/C=C/c2ccnc3ccccc23)cc1`, the Potency is 20.6 µM (active).

In the case of `COc1ccc2[nH]cc(/C=C/c3cc[n+](C)cc3)c2c1`, the Potency is 16.4 µM (active).

As to `CCOc1cc(C)nc(NCc2ccccc2)n1`, the Potency result is “inactive”.

As for `CCOC(=O)CSC1=C(C#N)C(c2ccc(C)s2)CC(=O)N1` (configuration not stated), the Potency was 1.98 µM (active).

Consider `CCOc1ccc(N/C=C/C(=O)c2cc(OC)c(OC)c(OC)c2)cc1`, for which the Potency is 15.8 µM (active).

Consider `Cc1cc(NC(=O)/C(C#N)=C\c2ccc(-c3ccc(SC(F)F)cc3)o2)n(-c2ccccc2)n1`, for which the Potency is 8.2 µM (active).

As for `CCOC(=O)c1c(CN(CC)CC)n(-c2ccccc2)c2ccc(O)cc12`, the Potency entry was “inactive”.

In the case of `COc1cc(/C=N/Nc2cc(C)nc(NS(=O)(=O)c3ccccc3)n2)ccc1O`, the Potency result is “inactive”.

On to `O=C1c2ccccc2-c2onc3c(N4CCN(C5CCCCC5)CC4)cc(NCCO)c1c23`, for which the Potency was 5.8 µM (active).

Consider `Cc1ccc(NC(=O)CSc2nc3ccc(Nc4nc(N5CCOCC5)nc(N5CCOCC5)n4)cc3s2)cc1`, for which the Potency is 20.6 µM (active).

`COc1ccccc1N1CCN(C(=O)c2cc(=O)c3cc(C)cc(C)c3o2)CC1`: the Potency is 0.125 µM (active).

Consider `COc1ccc2nc(N3C(=O)/C(=C/c4ccccc4)NC3=S)sc2c1`, for which the Potency was 13 µM (active).

As for `COc1ccc2c(c1)/C(=C/c1cc(OC)c(OC)c(OC)c1)C(=O)N2`, the Potency is 2.23 µM (active).

Consider `COc1ccc(C(=O)c2sc3nc(-c4ccc(C)cc4)cc(C(F)(F)F)c3c2N)cc1`, for which the Potency is 5.17 µM (active).

Regarding `Cc1cccc(CN2C(=O)N/C(=C/c3ccc(C)s3)C2=O)c1`, the Potency is 12.5 µM (active).

As to `CCN(CC)c1ccc(/C=C(/C#N)c2nc3ccccc3[nH]2)c(OC(C)C)c1`, the Potency was 0.366 µM (active).

Take `Cc1nc2c3cc(F)ccc3n(Cc3ccccc3F)c2s1`: the Potency is 12.5 µM (active).

With `COc1ccc2[nH]c(C(=O)N/N=C/c3ccc(OC)c(O)c3)cc2c1`, the Potency was 3.14 µM (active).

As to `O=C(O)c1ccc(N/N=C/C(Br)=C/c2ccccc2)cc1`, the Potency result is “inactive”.

Turning to `CC1=C/C(=C\C=C(C#N)C#N)N(C)c2ccccc21`, the Potency is 3.26 µM (active).

Take `CC(C)(C)c1ccc(Oc2ccc(NC(=O)c3ccccc3C(=O)O)cn2)cc1`: the Potency result is “inactive”.

Take `COc1ccccc1CNc1nc2ccc(C)cc2n2nnnc12`: the Potency was 23.1 µM (active).

On to `Cc1ccc(S(=O)(=O)c2cc3ccccc3oc2=Nc2ccc3c(c2)OCO3)cc1`, for which the Potency entry was “inactive”.

With `COc1ccc(S(=O)(=O)Nc2cccc3ccccc23)cc1`, the Potency is 10.3 µM (active).

On to `O=C(O)c1ccc(NS(=O)(=O)c2cccc(C(=O)Nc3ccccc3[N+](=O)[O-])c2)cc1`, for which the Potency result was “inactive”.

Take `COc1ccc(N/C=C/c2nc(SC)nnc2C)cc1`: the Potency is 18.4 µM (active).

With `COc1cc(OC)cc(C(=O)Nc2ccc(N3CCN(C(=O)c4cccs4)CC3)cc2)c1`, the Potency is 7.9 µM (active).

For the compound `CCS(=O)(=O)Nc1cccc(C2=NN(C(=O)c3ccco3)C(c3ccco3)C2)c1` (configuration not stated), the Potency is 11.2 µM (active).

As to `C=CCSc1nc2sc3c(c2c(=O)n1CC)CCC3`, the Potency result was “inactive”.

As for `COc1ccc(C)cc1NCc1cc(=O)oc2cc(-c3ccccc3)c(O)cc12`, the Potency result was “inactive”.

In the case of `COc1cc(C2Nc3ccc4ncccc4c3C3=C2C(=O)CCC3)ccc1O` (configuration not stated), the Potency was 7.04 µM (active).

As to `O=C(Nc1ccc(Cl)cn1)c1cccc(S(=O)(=O)N2CCCCCC2)c1`, the Potency result is “inactive”.

Turning to `COCCN1C(=O)/C(=C/c2ccc(N3CCCC3)cc2C)SC1=S`, the Potency was 2.91 µM (active).

Turning to `NC(=O)c1ccc(NC(=O)C#Cc2ccccc2)cc1`, the Potency entry was “inactive”.

For `CN1/C(=C/C=C(C#N)C#N)C(C)(C)c2ccccc21`, the Potency was 2.91 µM (active).

Take `COCCCNC(=S)N/N=C/c1cccc(OC)c1O`: the Potency entry is “inactive”.

`O=C(NCc1cc(C(F)(F)F)ccc1Cl)c1cccc2c1C(=O)c1ccc(N3CCOCC3)cc1S2(=O)=O`: the Potency is 18.4 µM (active).

In the case of `COc1cnc(-c2ccccn2)nc1Oc1ccc(F)cc1F`, the Potency result was “inactive”.

`CCN(CC)C(=O)c1ccc(/C=C/c2c[nH]c3ccccc23)[n+](C)c1`: the Potency is 16.4 µM (active).

Consider `COc1ccc(-c2ccc3c(c2)S(=O)(=O)c2cccc(C(=O)NCc4cccc(OC(F)(F)F)c4)c2C3=O)cc1OC`, for which the Potency was 3.66 µM (active).

Regarding `c1ccc(N=Nc2ccc3cccccc2-3)cc1`, the Potency is 15.8 µM (active).

Regarding `CCOc1ccccc1Nc1nnc(-c2cc3cc(OC)ccc3oc2=O)s1`, the Potency is 9.2 µM (active).

On to `COc1cc(-c2nc3ccc(C)cn3c2NCc2ccccc2)ccc1SC1CCCCC1`, for which the Potency entry was “inactive”.

As for `O=c1[nH]c2ccccc2nc1/C=C(\O)c1cccs1`, the Potency is 16.4 µM (active).

`COc1ccc(C(=O)C[n+]2cccc3cc(Cl)ccc32)cc1`: the Potency is 20.6 µM (active).

Take `COc1ccccc1OCC(=O)N/N=C/C=C/c1ccc([N+](=O)[O-])o1`: the Potency was 16.4 µM (active).

For `Cc1ccc(NC(=O)c2ccc([N+](=O)[O-])s2)cc1S(=O)(=O)N1CCOCC1`, the Potency entry was “inactive”.

In the case of `Cc1ccc2[nH]c(C(=O)NN=C3CCCCC3)c(-c3ccccc3)c2c1`, the Potency result is “inactive”.

As to `Cc1cc(N2CCCC2)ccc1/C=C1/C(=O)N(C)C(=S)N1C`, the Potency entry is “inactive”.

Consider `Cc1ccc(N/C(N)=N/c2nc(CSc3nnc(C)s3)cc(=O)[nH]2)c(C)c1`, for which the Potency was 1.77 µM (active).

As to `N#Cc1c(C(F)(F)F)cc(-c2cccs2)nc1SCC(=O)Nc1cccc(C(F)(F)F)c1`, the Potency was 20.6 µM (active).

`CC(=O)Nc1ccc(Nc2c3c4c(cccc4n(C)c2=O)C(=O)c2ccccc2-3)cc1`: the Potency entry was “inactive”.

On to `Nc1c(C(=O)c2ccccc2)sc2nsc(SCCN3CCCC3)c12`, for which the Potency was 14 µM (active).

Turning to `O=C(CSc1nc(-c2ccco2)cc(C(F)(F)F)n1)Nc1cccnc1`, the Potency was 11.2 µM (active).

Take `COc1ccc(/C=N/NC(=O)c2[nH]nc3c2CCc2ccccc2-3)cc1OC`: the Potency is 4.98 µM (active).

Regarding `S=C(NC1CCCCC1)N(CCc1ccccc1)CCc1ccccc1`, the Potency result is “inactive”.

For the compound `O=C(NCc1ccc2c(c1)OCO2)c1cc([N+](=O)[O-])ccc1N1CCCCC1`, the Potency was 1.58 µM (active).

Consider `COc1cccc(NC(=O)c2oc3ccc(S(=O)(=O)N4CCC5(CC4)OCCO5)cc3c2C)c1`, for which the Potency was 13 µM (active).

With `C(=Cc1c[nH]c2ccccc12)c1nccc2ccccc12`, the Potency is 20.6 µM (active).

Take `COc1ccc(OC)c(-c2cc(-c3cccnc3)nc(N)c2C#N)c1`: the Potency was 3.53 µM (active).

Turning to `CCOC(=O)Nc1ccc2nc(-c3cscn3)[nH]c2c1`, the Potency is 5.59 µM (active).

`O=S(=O)(Nc1nc2ccccc2nc1N1CCN(c2ccccn2)CC1)c1ccc(Cl)cc1`: the Potency was 16.4 µM (active).

As for `CCOC(=O)CN1C(=O)S/C(=C/c2ccc(N3CCCCC3)o2)C1=O`, the Potency is 4.61 µM (active).

Consider `CN1/C(=C\C=C2/SC(=S)N(CC(=O)O)C2=O)C(C)(C)c2ccccc21`, for which the Potency entry was “inactive”.

Take `O=C1NC(c2ccccc2Br)=N/C1=C\c1ccco1`: the Potency result was “inactive”.

For the compound `O=[N+]([O-])c1cc(-c2nc(-c3ccccc3)no2)ccc1NCc1ccco1`, the Potency was 13 µM (active).

`CCCCN1C(=O)/C(=C/C=C2/CC(C)(C)CN2C)SC1=S`: the Potency entry was “inactive”.

Turning to `CCOc1ccc(NC(=O)Cn2c(=O)n(Cc3ccc(C(=O)NCc4ccc(C)cc4)cc3)c(=O)c3ccccc32)cc1`, the Potency was 14.6 µM (active).

On to `CCOC(=O)N1CCc2c(sc3c2C(=O)NC(c2ccc(N(C)C)cc2)N3)C1` (configuration not stated), for which the Potency was 9.2 µM (active).

For the compound `COc1cc(C(=O)Nc2ccc3ccccc3c2)cc(OC)c1OC`, the Potency is 3.14 µM (active).

Turning to `CCC(C)Sc1cccc(-c2nc3cc(C)ccn3c2NC2CCCCC2)c1` (configuration not stated), the Potency entry was “inactive”.

For the compound `CCN(CC(=O)NCc1ccc(F)cc1)C(=O)/C=C/c1ccc(OC)c(S(=O)(=O)NC(C)C)c1`, the Potency was 4.98 µM (active).

On to `CN(C)c1ccc(/C=C/c2nccc3ccccc23)cc1`, for which the Potency was 20.6 µM (active).

For `N#CCSc1ccccc1NC(=O)COc1ccc(-c2nnco2)cc1`, the Potency is 17.7 µM (active).

For the compound `O=C1/C(=C/c2ccc(N3CCCC3)cc2)NC(=S)N1C1CC1`, the Potency is 14.6 µM (active).

As for `C=C(C(=O)c1ccccc1)C(C(=C)C(=O)c1ccccc1)c1ccc(OC)cc1`, the Potency was 3.96 µM (active).

In the case of `ClCc1nc2ccccc2n1Cc1ccccc1`, the Potency was 18.4 µM (active).

On to `COc1ccc(-n2nnnc2-c2ccccc2)cc1`, for which the Potency was 2.5 µM (active).

Consider `COc1ccc(-c2cc(NC(C)=O)c3ncc(-c4cc(OC)c(OC)c(OC)c4)n3c2)cn1`, for which the Potency was 7.04 µM (active).

In the case of `O=[N+]([O-])c1ccc(N=Nc2ccc(O)c3ccccc23)cc1`, the Potency result is “inactive”.

Consider `CN(C)c1ccc(/C=C(/C#N)C(=O)Nc2nc3c(s2)CCN(Cc2ccccc2)C3)cc1`, for which the Potency was 0.314 µM (active).

`Cc1ccc(N=C2NC(=O)/C(=C/c3cn(C)c4ccccc34)S2)cc1C`: the Potency is 15.8 µM (active).

With `CCOc1ccc(S(=O)(=O)NCc2ccccn2)cc1NC(=O)c1ccccc1`, the Potency was 3.14 µM (active).

On to `Fc1ccc(-c2cnn3c(-c4cccs4)ccnc23)cc1`, for which the Potency is 15.8 µM (active).

`Nc1c(C(=O)c2ccc(Cl)cc2)sc2nc3c(cc12)CCC3`: the Potency is 18.4 µM (active).

For `CCC(=O)Nc1ccccc1-c1nc2ccccc2n(C(C)C(=O)Nc2ccc(OC)cc2)c1=O` (configuration not stated), the Potency is 16.4 µM (active).

`CN1C(=S)N(c2cccnc2)C(=O)/C1=C\c1ccc(N(C)C)cc1`: the Potency is 9.94 µM (active).

Take `CC[n+]1c(/C=C/N(C)c2ccccc2)oc2ccc(F)cc21`: the Potency was 17.7 µM (active).

On to `O=C(O)CSc1c2ccccc2cc2ccccc12`, for which the Potency entry was “inactive”.

For `Cc1cccc(C)c1NC(=S)NC(C)CCc1ccccc1` (configuration not stated), the Potency entry is “inactive”.

As to `CN(C)c1ccc(/C=C2\SC(=S)N(Nc3ncc(C(F)(F)F)cc3Cl)C2=O)cc1`, the Potency is 6.51 µM (active).

On to `C=CCNC(=S)N/N=C/c1ccc(C)cc1C`, for which the Potency entry was “inactive”.

Take `CCCC(=O)NC1=C(Cl)C(=O)c2ccccc2C1=O`: the Potency result is “inactive”.

Consider `COc1ccc(N/C=C/C(=O)c2cc(OC)c(OC)c(OC)c2)cc1`, for which the Potency was 0.498 µM (active).
